# Compound activity: PubChem BioAssay, National Center for Advancing Translational Sciences (NCATS)
# Compounds with a hit are over-represented: about 2.8% of the library has one in this group of screens.
# POLI inh = qHTS for Inhibitors of Polymerase Iota. Pol iota fluorescent replication assay, 10 min. Potency, µM (doses to about 115 µM), hits mostly inhibitors. 390,000 tested, 1% active. AID 588590, 2011
#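 Pol iota at 10 nM preincubated 15 min with compounds at room temperature; reaction started with fluorescent substrate, 50 nM final. Fluorescence read kinetically at 0 and 10 min; buffer-only wells as negative control.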
# Pol beta inh = qHTS Assay for Inhibitors of DNA Polymerase Beta. P06746. Pol beta primer extension/strand displacement, fluorescence kinetic. Potency, µM (doses to about 114 µM), actives largely listed as inhibitors. 340,000 tested, 1.3% active
#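 10 nM enzyme + cpd, 15 min RT; start with substrate 50 nM final; read 0 min and after 10 min RT. Corrected, normalized data; 4-parameter Hill curve fit.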
# WRN inhibitor = qHTS for Inhibitors of WRN Helicase; Bifunctional 3'-5' exonuclease/ATP-dependent helicase WRN (Homo sapiens), Q14191; WRN helicase unwinding, fluorescent forked duplex, kinetic; Potency, µM (top dose mostly 114 µM), usual class: inhibitors; 360,000 tested, 0.46% active; also: nearly all actives have a fitted effect of over 55% in size
#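 Kinetic fluorescence helicase assay: unwinding of a quenched forked DNA duplex (100 nM final) with 2 mM ATP final raises red fluorescence (525/598 nm). Compounds sat 15 min at room temperature with 20 nM WRN beforehand.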
# Pol kappa inh-1 = qHTS for Inhibitors of Polymerase Kappa | 400,000 tested, 0.53% active | purified Pol kappa, fluorescent DNA synthesis assay, 10 min | Potency, µM (top dose mostly 107 µM), actives largely listed as inhibitors | AID 588579, 2011
# Target sequence (Q9UBT6 whole entry, looked up): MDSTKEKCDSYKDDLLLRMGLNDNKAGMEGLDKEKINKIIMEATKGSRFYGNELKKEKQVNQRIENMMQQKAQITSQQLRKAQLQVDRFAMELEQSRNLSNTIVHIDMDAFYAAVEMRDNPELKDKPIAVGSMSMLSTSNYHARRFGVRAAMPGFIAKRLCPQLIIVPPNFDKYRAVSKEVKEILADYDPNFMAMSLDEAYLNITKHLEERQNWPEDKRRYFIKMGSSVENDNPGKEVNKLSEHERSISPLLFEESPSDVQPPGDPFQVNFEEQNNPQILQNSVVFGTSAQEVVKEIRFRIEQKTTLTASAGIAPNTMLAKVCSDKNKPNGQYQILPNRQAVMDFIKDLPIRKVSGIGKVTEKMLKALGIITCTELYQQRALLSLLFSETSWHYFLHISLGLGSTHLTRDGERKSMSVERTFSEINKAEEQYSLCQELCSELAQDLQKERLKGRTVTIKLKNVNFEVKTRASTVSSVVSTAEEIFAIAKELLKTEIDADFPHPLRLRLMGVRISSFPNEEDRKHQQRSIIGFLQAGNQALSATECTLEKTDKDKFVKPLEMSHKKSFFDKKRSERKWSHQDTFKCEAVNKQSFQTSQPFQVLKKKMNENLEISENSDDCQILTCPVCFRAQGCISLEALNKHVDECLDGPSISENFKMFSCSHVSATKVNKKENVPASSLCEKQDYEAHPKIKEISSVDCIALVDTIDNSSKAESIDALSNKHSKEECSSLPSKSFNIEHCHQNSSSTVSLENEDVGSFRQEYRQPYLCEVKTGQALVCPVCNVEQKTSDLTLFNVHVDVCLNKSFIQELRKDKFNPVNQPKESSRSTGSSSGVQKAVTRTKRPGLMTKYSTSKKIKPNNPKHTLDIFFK
#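 Enzyme at 10 nM met test compounds for 15 min at room temperature. Substrate addition (50 nM final) began the reaction, which was monitored by fluorescence at 0 and 10 min.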
# PI5P4K alpha inh = qHTS for Inhibitors of phosphatidylinositol 5-phosphate 4-kinase (PI5P4K); Phosphatidylinositol 5-phosphate 4-kinase type-2 alpha (Homo sapiens), P48426; PI5P4Kalpha enzyme, ADP-Glo luminescence, 60 min; hits give low values; max response, %; 330,000 tested, 1.2% active; AID 652105, 2013; active = max response of -50% or lower; inconclusive = between -30% and -50%; inactive = -30% or higher; also: value at the top dose of about 77 µM
#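 Compounds were pin-transferred onto PI5P4Kalpha and substrate in HEPES pH 7.4 buffer with EGTA, CHAPS and 5% DMSO. ATP (5 microM final) started the reaction, which ran 60 minutes at room temperature before ADP-Glo detection.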
# Pol eta inh-1 = qHTS for Inhibitors of Polymerase Eta; DNA polymerase eta (Homo sapiens), Q9Y253; recombinant Pol eta, fluorescent DNA replication assay; Potency, µM (doses to about 114 µM), actives largely listed as inhibitors; 390,000 tested, 1.2% active; AID 588591, 2011
#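 Pol eta at 10 nM preincubated with compounds 15 min at room temperature; reaction started with fluorescent substrate (50 nM final) and read kinetically at 0 and 10 min.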
# TbPGK inh = qHTS for inhibitors of Phosphogylcerate Kinase: Hit Validation Screen; 500 tested, 79% active; Potency, µM (top dose mostly 57.5 µM), actives largely listed as inhibitors; AID 686980, 2013; shares compounds with Pol kappa inh-1; TbPGK coupled GAPDH assay, Kinase-Glo luminescence; also: nearly all actives have a fitted effect of over 65% in size
# POLI cherry-pick = qHTS for Inhibitors of Polymerase Iota: Confirmatory Assay for Cherry-picked Compounds. shares compounds with Pol kappa inh-1. Pol iota primer extension, TAMRA/BHQ fluorescence. Potency, µM, actives largely listed as inhibitors. 1,500 tested, 77% active. AID 720496, 2013
# Pol kappa inh-2 = qHTS for Inhibitors of Polymerase Kappa: Confirmatory Assay for Cherry-picked Compounds; Potency, µM, usual class: inhibitors; purified Pol-kappa, fluorescent strand-displacement substrate; shares compounds with Pol eta inh-1; 920 tested, 76% active; AID 720501, 2013
# Pol eta inh-2 = qHTS for Inhibitors of Polymerase Eta: Confirmatory Assay for Cherry-picked Compounds. shares compounds with Pol eta inh-1. Pol eta primer extension, TAMRA/BHQ fluorescence, 10 min. Potency, µM, usual class: inhibitors. 2,600 tested, 64% active
# Numbers stand for hits; i = inactive; ? = inconclusive; nt = no result given; [ ] = remark or other dose. Unless noted, calls follow the shape of the dose curve; as a rule, active = well fitted curve in the direction sought with a large enough effect; inconclusive = small, poorly fitted or top-dose-only effect, or another doubt; inactive = no such curve, though single readings can be large; an effect the other way counts as inactive or inconclusive.
SMILES,POLI inh,Pol beta inh,WRN inhibitor,Pol kappa inh-1,PI5P4K alpha inh,Pol eta inh-1,POLI cherry-pick,Pol eta inh-2,others
CCN1CCCC1CNCc1cccc(OC)c1OCc1ccc(F)cc1 (stereo unspecified),i,i,i,i,i,i,nt,nt,
O=C1C2CC=C(Cl)CC2C(=O)N1CCCCCCN1C(=O)C2CC=C(Cl)CC2C1=O (stereo unspecified),18µM,20µM,?,79µM,nt,20µM,60,30,
Cc1ccc(-n2ncc3c2CC(C)(C)CC3NC(=O)CCc2ccncc2)cc1 (stereo unspecified),i,i,i,i,i,i,nt,nt,
CC(=O)Nc1ccc(S(=O)(=O)N(C)c2ccc(OCCOc3cccc(C)c3)cc2)cc1,31.6µM,nt,?,?,i,20µM,nt,?,Pol kappa inh-2=37.7
N=C(N)SCc1ncccc1O,50µM,i,i,i,i,i,nt,?,
CCCCN(Cc1ccc(C(=O)N[C@H](C(=O)O)C(C)C)cc1)C(=O)C(c1ccccc1)c1ccccc1,i,nt,i,i,i,i,nt,nt,
CC(C)[C@H](NC(=O)[C@H]1N2C(=O)c3ccccc3C2SC1(C)C)C(=O)NCc1ccco1 (stereo partly specified),i,i,i,i,i,i,nt,nt,
Cc1nnc(SCC2=C(C(=O)O)N3C(=O)C(NC(=O)Cn4nc(C(F)F)cc4C)C3SC2)s1 (stereo unspecified),15.8µM,?,i[11.6 µM],?,i,8.91µM,nt,26.9,TbPGK inh=?
COc1cc2nc(N3CCCN(C)CC3)nc(NC3CCNCC3)c2cc1OC,?,nt,nt,i,nt,nt,nt,nt,
COc1cc(OC)cc(-c2c(-c3ccsc3)c3cc(Br)ccc3n2C)c1,?,nt,i[11.6 µM],?,i,i,nt,nt,
O=C(COC(=O)c1ccc(OC(F)(F)F)cc1)Nc1ncccn1,?,nt,?,?,i,18µM,60,76,Pol kappa inh-2=?
CC(C)C(C(=O)NC1CCCC1)N(CC1CCCO1)C(=O)CNS(=O)(=O)c1ccccc1 (stereo unspecified),i,i,i,i,i,i,nt,nt,
Cc1[nH]c(=O)[nH]c(=O)c1S(=O)(=O)N1CCN(c2ccccc2Cl)CC1,i,i,nt,i,nt,i,nt,nt,
O=C(NC1CCCCC1)c1ccc2c(c1)N(Cc1cccc(Cl)c1)C(=O)c1ccccc1S2(=O)=O,i,i,nt,i,nt,i,nt,nt,
CC(C)(C)c1ccc(S(=O)(=O)N2CCN(c3nc(-c4ccccc4)nc4ccccc34)CC2)cc1,i,nt,nt,i,nt,nt,nt,nt,
